Results on 29 molecules are retold here after PubChem BioAssay (NCATS).

Inconclusive results are not listed. Entries that show only a call come without a potency. Activity calls are given as the source filed them. Calls come from the whole dose curve; as a rule, active = well fitted curve in the direction sought with a large enough effect; inconclusive = small, poorly fitted or top-dose-only effect, or another doubt; inactive = no such curve, though single readings can be large; an effect the other way counts as inactive or inconclusive.

For one assay, the system named is NIH3T3. Briefly: qHTS assay to identify novel small-molecules to repurpose for Merkel cell carcinoma treatment (AID 1296009). Note: nearly all actives have a fitted effect of over 60% in size. The conditions noted are these: MCC and control cell lines, CellTiter-Glo viability, 72 h; at 44.8 µM (top of the series) unless noted. An outline of the steps: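 Dose-response viability screen; 72 hr exposure at 37 degree celsius; CellTiter-Glo added, 10 min room temperature, luminescence read; RLUs scaled between no-cell and DMSO wells.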
`CN(C)[C@@H]1C(=O)C(C(N)=O)=C(O)[C@@]2(O)C(=O)C3=C(O)c4c(O)ccc(Cl)c4[C@@](C)(O)C3C[C@@H]12` (stereo partly drawn): the result was inactive. As to `CN1CCCCC1Cn1cc(C(=O)c2cc([N+](=O)[O-])ccc2I)c2ccccc21` (stereo not drawn), the call was inactive. Regarding `Cc1ccc2c(c1)[C@H]1CN(C)CC[C@H]1N2C(=O)CSc1nnnn1-c1ccc(Cl)cc1`, the outcome was inactive. Still for that read-out and setting: for `CCCN(CCC)[C@@H]1CCc2ccc3[nH]c(C#N)cc3c2C1` the value was “inactive”; for `COc1ccc2c(c1)c(CCN(C)C)cn2S(=O)(=O)c1ccccc1`, “inactive”.

The subject of another assay is C33A. Briefly: Primary qHTS to identify gynecologic anti-cancer compounds using libraries of approved drugs and bioactive compounds (AID 1345084). Note: nearly all actives have a fitted effect of over 55% in size. Note: potency is the fitted concentration of half-maximal effect. The conditions noted are these: Gynecologic cancer cell panel viability, ATPlite luminescence, 48 h; series mostly up to 57.5 µM. A digest of the protocol:
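Luminescence from the ATPlite ATP-monitoring reagent indicates viable cell number; lower signal means cytotoxicity. Cells received compound 16 h after seeding and were exposed for 48 h across five concentrations.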
Take `CN(C)[C@@H]1C(=O)C(C(N)=O)=C(O)[C@@]2(O)C(=O)C3=C(O)c4c(O)ccc(Cl)c4[C@@](C)(O)C3C[C@@H]12` (stereo partly drawn): the Potency result was “inactive”. With `CC(C)[C@H](NC(=O)c1nn(Cc2ccc(F)cc2)c2ccccc12)C(N)=O`, the Potency entry is “inactive”. `CN1CCCCC1Cn1cc(C(=O)c2cc([N+](=O)[O-])ccc2I)c2ccccc21` (stereo not drawn): the Potency result was “inactive”. On the same count and under the same terms, then `CC12CCC3C(C1)c1c(cc(O)c(C(=O)c4ccccc4)c1OC3(C)C)O2` (stereo not drawn), with “inactive”. With `CN1C(=O)[C@@H](Cc2c[nH]c3ccccc23)N=C(c2ccccc2F)c2ccccc21`, the Potency result is “inactive”.

`C#C[C@]1(O)CC[C@H]2[C@@H]3CC[C@H]4Cc5nc6nc7ccccc7n6cc5C[C@]4(C)[C@H]3CC[C@@]21C`: the Potency result is “inactive”. For `CC(C)[C@H]1OC(=O)[C@H](Cc2ccccc2)N(C)C(=O)[C@@H](C(C)C)OC(=O)[C@H](Cc2ccccc2)N(C)C(=O)[C@@H](C(C)C)OC(=O)[C@H](Cc2ccccc2)N(C)C1=O`, the Potency entry was “inactive”. As to `CCC1C2CC3C4N(C)c5ccccc5C45CC(C2C5O)N3C1O` (stereo not drawn), the Potency entry was “inactive”. In the case of `C[C@@H]1O[C@@H](OC2CCC3(C=O)C(CCC4C3CCC3(C)C(C5=CC(=O)OC5)C(O)CC43O)C2)[C@H](O)[C@H](O)[C@H]1O[C@@H]1O[C@H](CO)[C@@H](O)[C@H](O)[C@H]1O` (stereo partly drawn), the Potency was 5.62 µM (active). `C=C(C)C(=O)O[C@H]1[C@@H]2[C@H](C)C(=O)O[C@@H]2C[C@@H](C)[C@@H]2C=CC(=O)[C@]21C`: the Potency was 12.6 µM (active). On to `CCN1C[C@]2(COC)CC[C@H](O)[C@@]34C5C[C@@H]6[C@@H](OC)C[C@@](OC(C)=O)(C5[C@@H]6OC(C)=O)[C@H]([C@H](OC)C23)[C@@H]14` (stereo partly drawn), for which the Potency result was “inactive”. As to `C[C@]12CC[C@H](O)C[C@@]1(O)CC[C@@H]1[C@@H]2CC[C@]2(C)[C@@H](c3ccc(=O)oc3)CC[C@]12O`, the Potency entry is “inactive”. Turning to `CN1C(=O)N(c2ccc(C#N)c(C(F)(F)F)c2)C(=O)[C@@]1(CO)c1ccccc1`, the Potency entry was “inactive”. Take `CC(=O)O[C@H]1C[C@]2(O)[C@@H]3CC[C@@H]4C[C@@H](O)CC[C@]4(C)[C@H]3CC[C@]2(C)[C@H]1c1ccc(=O)oc1`: the Potency was 0.0282 µM (active).

Regarding `CCCCCn1cc(C(=O)Oc2cccc3cccnc23)c2ccccc21`, the Potency entry was “inactive”.

On to `CN=C(NS(=O)(=O)c1ccc(Cl)cc1)N1C[C@H](c2ccccc2)C(c2ccc(Cl)cc2)=N1`, for which the Potency result is “inactive”. Take `COC1CC(O[C@H]2CC[C@@]3(C)C(CCC4C3CC[C@]3(C)C(C5=CC(=O)OC5)CCC43O)C2)OC(C)C1OC1OC(COC2OC(CO)C(O)C(O)C2O)C(O)C(O)C1O` (stereo partly drawn): the Potency is 2.24 µM (active).

`CN1Cc2c(ccc3c2OCO3)[C@@H]2[C@H]1c1cc3c(cc1C[C@@H]2O)OCO3`: the Potency is 7.08 µM (active). Take `CN(Cc1cccc(-c2ccncc2)c1)C(=O)Oc1ccc(-c2ccc(C(N)=O)cc2)cc1`: the Potency result is “inactive”. On to `CN(C(=O)C(c1ccccc1)c1ccccc1)[C@H](CN1CC[C@H](O)C1)c1ccccc1`, for which the Potency entry is “inactive”. In the case of `COC(=O)C12C(=O)C(C)(O)C(=O)C1(C)C(C)=CC1C34CCC(OC3=O)C(C)(C)C4CCC12C` (stereo not drawn), the Potency entry was “inactive”. Consider `CCOc1ccc(Oc2ccc(OCc3cc(F)ccc3F)cc2)c(N)c1`, for which the Potency entry was “inactive”. Same read-out and setting: then `Cc1ccc2c(c1)[C@H]1CN(C)CC[C@H]1N2C(=O)CSc1nnnn1-c1ccc(Cl)cc1`, with “inactive”; and `C=C1C2(C)CC3C(C)(O)C4=CC(=O)OC(C)(C)C4=CCC3(C)C13C(=O)OC(C)C3(O)C2=O` (stereo not drawn), with “inactive”; and `Fc1cc(F)c2c(c1)C1C=CCC1C(c1cccnc1)N2` (stereo not drawn), with 22.4 µM (active). Take `CCCN(CCC)[C@@H]1CCc2ccc3[nH]c(C#N)cc3c2C1`: the Potency result is “inactive”. On to `C[C@]12CC[C@H](O)C[C@@H]1CC[C@@H]1[C@@H]2CC[C@]2(C)[C@@H](C3=CC(=O)OC3)CC[C@]12O`, for which the Potency was 7.94 µM (active). On to `c1ccc([C@@H]2C[C@H]2NC2CCNCC2)cc1`, for which the Potency result is “inactive”.
